# Biological target: T1, POU2 (OCT2 POU domain);BOB1 (OBF1, OCA-B) (human;human, UniProt P09086;Q16633 175-386;1-256, |)
# T1 sequence 1: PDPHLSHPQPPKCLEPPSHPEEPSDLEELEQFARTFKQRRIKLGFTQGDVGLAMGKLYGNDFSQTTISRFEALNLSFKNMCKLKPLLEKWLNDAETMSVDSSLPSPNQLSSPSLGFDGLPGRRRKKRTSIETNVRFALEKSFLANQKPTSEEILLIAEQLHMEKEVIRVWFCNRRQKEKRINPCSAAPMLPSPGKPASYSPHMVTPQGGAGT
# T1 sequence 2: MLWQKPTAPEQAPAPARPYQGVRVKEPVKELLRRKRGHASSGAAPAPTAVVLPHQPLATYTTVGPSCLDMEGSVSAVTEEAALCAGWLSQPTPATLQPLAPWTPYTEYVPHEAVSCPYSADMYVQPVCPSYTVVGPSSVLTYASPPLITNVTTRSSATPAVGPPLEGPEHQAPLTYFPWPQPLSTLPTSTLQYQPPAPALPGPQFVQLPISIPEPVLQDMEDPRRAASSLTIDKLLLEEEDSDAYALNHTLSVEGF
# Experiment: EMSA-SELEX-seq; with BOB1 (ternary complex band); 20 mM Tris-HCl pH 7.6, 140 mM NaCl, 10% glycerol, 0.5 mM EDTA, 0.05% Triton X-100, 0.1 mg/mL BSA, 0.1 mg/mL poly(dI-dC), 5 mM DTT, room temperature, 20 min; high values mean tight binding
# Conditions: protein: recombinant;recombinant; copies: 1;1; dsDNA, one strand shown
# Summary of the method: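 With or without 28 ng coactivator protein, 30 ng of tagged POU-domain protein was combined with 300 ng of a PCR-amplified double-stranded random 35-nt library in 20 μL Tris–HCl pH 7.6 binding buffer for 20 min at RT. The protein came from E. coli BL21 and had been purified under denaturing conditions and renatured. Four rounds of cutting complex bands from native 6% PAGE, elution and PCR amplification preceded Illumina sequencing. The binding preference figure is the percentage of sequenced 8-mers matching a motif pattern.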
row,Sequence,binding signal
1,ACATGAAA,0.0619 % of ANNNNAAN 8-mers
2,AAACAAAA,0.14 % of ANNNNAAN 8-mers
3,AAGCTAAC,0.0215 % of ANNNNAAN 8-mers
4,ACGTAAAA,0.0537 % of ANNNNAAN 8-mers
5,AGCTTAAA,0.0421 % of ANNNNAAN 8-mers
6,ATATAAAC,0.0652 % of ANNNNAAN 8-mers
7,ACAAAAAA,0.0528 % of ANNNNAAN 8-mers
8,ACTACAAC,0.0173 % of ANNNNAAN 8-mers
9,AGGTGAAG,0.0471 % of ANNNNAAN 8-mers
10,ACTACAAT,0.0338 % of ANNNNAAN 8-mers
11,AGGATAAG,0.0479 % of ANNNNAAN 8-mers
12,AGACTAAA,0.0289 % of ANNNNAAN 8-mers
13,AGGCGAAG,0.0297 % of ANNNNAAN 8-mers
14,AGCCGAAA,0.0198 % of ANNNNAAN 8-mers
15,ACCAGAAG,0.0215 % of ANNNNAAN 8-mers
16,ACAGGAAT,0.0702 % of ANNNNAAN 8-mers
17,AACCGAAC,0.0198 % of ANNNNAAN 8-mers
18,AAGACAAG,0.0281 % of ANNNNAAN 8-mers
19,ACACAAAA,0.0363 % of ANNNNAAN 8-mers
20,ATGCCAAG,0.0248 % of ANNNNAAN 8-mers

row,Sequence,binding signal
1,AGCTAAAG,0.0256 % of ANNNNAAN 8-mers
2,ACTCCAAA,0.0149 % of ANNNNAAN 8-mers
3,AGGTGAAC,0.0264 % of ANNNNAAN 8-mers
4,AATAGAAG,0.057 % of ANNNNAAN 8-mers
5,ACGTGAAA,0.0297 % of ANNNNAAN 8-mers
6,ACGGGAAG,0.0347 % of ANNNNAAN 8-mers
7,ACTTAAAG,0.0462 % of ANNNNAAN 8-mers
8,ATAAGAAC,0.0438 % of ANNNNAAN 8-mers
9,AGCGCAAA,0.0215 % of ANNNNAAN 8-mers
10,AAATTAAG,0.319 % of ANNNNAAN 8-mers
11,AATTGAAC,0.052 % of ANNNNAAN 8-mers
12,AATGTAAC,0.0545 % of ANNNNAAN 8-mers
13,ATCTTAAC,0.0512 % of ANNNNAAN 8-mers
14,ACGGAAAG,0.0371 % of ANNNNAAN 8-mers
15,AGATGAAC,0.0256 % of ANNNNAAN 8-mers
16,ACGATAAA,0.0487 % of ANNNNAAN 8-mers
17,ACTGTAAG,0.0264 % of ANNNNAAN 8-mers
18,AGAACAAG,0.0231 % of ANNNNAAN 8-mers
19,ATAGCAAA,0.0454 % of ANNNNAAN 8-mers
